# Laboratory results as given in PMC7862700, “An all-to-all approach to the identification of sequence-specific readers for epigenetic DNA modifications on cytosine”.
# Tests used:
# Experiment in all cases: DAPPL (digital affinity profiling via proximity ligation, sequencing); 10 mM Tris-HCl pH 7.5, 50 mM NaCl, 1 mM DTT, 4% glycerol, room temperature, 30 min; GST-TFs on glutathione beads, 16-mer random dsDNA library, 0.1% formaldehyde crosslink after washing; high values mean tight binding
# [1] = target: T1, FLI1 (Homo sapiens, UniProt Q01543 1-452); conditions: protein: recombinant; tags: N-terminal GST; dsDNA, one strand shown
# T1 sequence: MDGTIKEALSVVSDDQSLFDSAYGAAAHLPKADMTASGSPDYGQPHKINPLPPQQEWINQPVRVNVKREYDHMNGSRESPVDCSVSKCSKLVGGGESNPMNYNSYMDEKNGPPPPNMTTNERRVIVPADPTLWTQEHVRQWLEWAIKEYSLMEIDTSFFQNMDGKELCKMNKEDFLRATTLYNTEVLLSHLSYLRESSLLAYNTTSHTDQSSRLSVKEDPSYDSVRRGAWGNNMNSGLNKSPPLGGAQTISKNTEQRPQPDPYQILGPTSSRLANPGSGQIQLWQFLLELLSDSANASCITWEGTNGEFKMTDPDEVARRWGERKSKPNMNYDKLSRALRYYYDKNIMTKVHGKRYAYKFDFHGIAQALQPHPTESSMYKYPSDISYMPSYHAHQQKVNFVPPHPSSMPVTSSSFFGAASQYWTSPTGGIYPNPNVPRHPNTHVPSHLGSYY
# In short: (§1)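 Yeast served to express human transcription factors as GST fusions, which were then captured on glutathione beads and labelled with DNA barcodes. Pooled with a tag-only sample, they were incubated with 200 nmole of a 16-mer random double-stranded DNA library for 30 min at room temperature in Tris/NaCl/DTT/glycerol buffer, washed, crosslinked with 0.1% formaldehyde, ligated by proximity, amplified by PCR and sequenced. Dividing each hexamer's read frequency for a factor by its frequency for the tag-only sample gives the binding signal.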
# [2] = target: T2, ELK1 (Homo sapiens, UniProt P19419 1-428); conditions: protein: recombinant; tags: N-terminal GST; dsDNA, one strand shown
# T2 sequence: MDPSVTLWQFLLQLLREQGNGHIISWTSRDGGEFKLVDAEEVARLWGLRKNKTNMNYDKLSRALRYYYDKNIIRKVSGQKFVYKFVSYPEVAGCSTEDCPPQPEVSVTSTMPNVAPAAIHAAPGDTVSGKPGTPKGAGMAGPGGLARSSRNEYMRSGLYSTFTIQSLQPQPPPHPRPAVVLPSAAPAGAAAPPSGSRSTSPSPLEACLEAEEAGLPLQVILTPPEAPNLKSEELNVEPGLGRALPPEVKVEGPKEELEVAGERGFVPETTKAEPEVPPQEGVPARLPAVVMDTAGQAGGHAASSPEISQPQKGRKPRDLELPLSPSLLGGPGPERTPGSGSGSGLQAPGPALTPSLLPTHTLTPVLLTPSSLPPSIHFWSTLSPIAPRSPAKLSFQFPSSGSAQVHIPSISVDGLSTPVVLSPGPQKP
# In short: as §1
# [3] = target: T3, GABPA (Homo sapiens, UniProt Q06546 1-454); conditions: protein: recombinant; tags: N-terminal GST; dsDNA, one strand shown
# T3 sequence: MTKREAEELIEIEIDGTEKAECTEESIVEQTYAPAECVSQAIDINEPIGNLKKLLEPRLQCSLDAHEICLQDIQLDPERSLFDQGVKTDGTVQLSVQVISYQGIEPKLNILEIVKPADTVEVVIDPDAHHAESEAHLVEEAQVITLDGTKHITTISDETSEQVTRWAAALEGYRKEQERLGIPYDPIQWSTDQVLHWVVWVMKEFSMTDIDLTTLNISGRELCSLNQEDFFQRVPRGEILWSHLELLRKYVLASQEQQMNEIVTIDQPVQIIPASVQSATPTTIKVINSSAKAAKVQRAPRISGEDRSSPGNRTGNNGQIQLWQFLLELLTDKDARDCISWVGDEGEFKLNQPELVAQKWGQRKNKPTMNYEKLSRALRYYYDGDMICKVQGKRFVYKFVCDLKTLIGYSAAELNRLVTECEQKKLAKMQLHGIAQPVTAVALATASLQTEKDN
# In short: as §1
# [4] = target: T4, ERG (Homo sapiens, UniProt P11308 1-479); conditions: protein: recombinant; tags: N-terminal GST; dsDNA, one strand shown
# T4 sequence: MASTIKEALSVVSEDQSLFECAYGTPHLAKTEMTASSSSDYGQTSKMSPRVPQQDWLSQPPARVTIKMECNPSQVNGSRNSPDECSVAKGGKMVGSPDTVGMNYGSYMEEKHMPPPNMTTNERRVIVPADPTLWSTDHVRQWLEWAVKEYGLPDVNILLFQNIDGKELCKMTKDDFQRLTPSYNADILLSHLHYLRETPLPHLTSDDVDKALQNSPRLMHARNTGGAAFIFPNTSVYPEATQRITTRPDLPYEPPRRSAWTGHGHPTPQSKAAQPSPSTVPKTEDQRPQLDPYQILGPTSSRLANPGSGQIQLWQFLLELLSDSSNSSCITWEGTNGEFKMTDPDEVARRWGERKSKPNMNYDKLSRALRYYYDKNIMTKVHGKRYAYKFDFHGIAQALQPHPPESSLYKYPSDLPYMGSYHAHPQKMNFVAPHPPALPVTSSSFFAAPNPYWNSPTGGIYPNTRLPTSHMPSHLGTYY
# In short: as §1
# [5] = target: ELF1 (Homo sapiens, UniProt P32519 1-619); conditions: protein: recombinant; tags: N-terminal GST; dsDNA, one strand shown
# Chain of ELF1 (P32519 whole entry): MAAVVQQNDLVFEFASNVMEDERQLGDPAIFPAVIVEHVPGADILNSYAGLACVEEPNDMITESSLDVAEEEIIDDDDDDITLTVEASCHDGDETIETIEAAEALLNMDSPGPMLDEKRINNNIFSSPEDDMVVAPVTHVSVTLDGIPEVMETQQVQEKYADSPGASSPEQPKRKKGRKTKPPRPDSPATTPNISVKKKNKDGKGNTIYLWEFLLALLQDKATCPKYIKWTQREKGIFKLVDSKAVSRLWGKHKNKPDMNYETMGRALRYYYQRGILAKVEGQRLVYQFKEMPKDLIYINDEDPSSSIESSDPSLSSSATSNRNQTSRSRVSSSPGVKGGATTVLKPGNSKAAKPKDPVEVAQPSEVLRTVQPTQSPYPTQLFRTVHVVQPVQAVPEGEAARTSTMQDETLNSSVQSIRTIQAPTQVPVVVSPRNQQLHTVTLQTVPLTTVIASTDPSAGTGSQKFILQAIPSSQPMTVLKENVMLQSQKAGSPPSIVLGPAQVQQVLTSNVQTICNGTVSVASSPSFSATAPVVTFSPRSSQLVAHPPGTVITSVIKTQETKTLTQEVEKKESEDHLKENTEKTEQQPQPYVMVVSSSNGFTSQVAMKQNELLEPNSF
# In short: as §1
# [6] = target: T5, EHF (Homo sapiens, UniProt Q9NZC4 1-300); conditions: protein: recombinant; tags: N-terminal GST; dsDNA, one strand shown
# T5 sequence: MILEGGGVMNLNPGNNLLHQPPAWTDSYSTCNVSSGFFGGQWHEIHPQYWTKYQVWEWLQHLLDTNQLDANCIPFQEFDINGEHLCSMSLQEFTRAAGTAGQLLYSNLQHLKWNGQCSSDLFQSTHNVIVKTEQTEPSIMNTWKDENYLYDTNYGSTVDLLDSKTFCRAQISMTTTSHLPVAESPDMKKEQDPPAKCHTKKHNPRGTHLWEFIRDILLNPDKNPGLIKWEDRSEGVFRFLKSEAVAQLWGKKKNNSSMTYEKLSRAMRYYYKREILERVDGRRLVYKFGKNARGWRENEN
# In short: as §1
# [7] = target: SPI1 (Homo sapiens, UniProt P17947 1-270); conditions: protein: recombinant; tags: N-terminal GST; dsDNA, one strand shown
# In short: as §1
# [8] = target: SPIB (Homo sapiens, UniProt Q01892 1-262); conditions: protein: recombinant; tags: N-terminal GST; dsDNA, one strand shown
# Chain of SPIB (Q01892 whole entry): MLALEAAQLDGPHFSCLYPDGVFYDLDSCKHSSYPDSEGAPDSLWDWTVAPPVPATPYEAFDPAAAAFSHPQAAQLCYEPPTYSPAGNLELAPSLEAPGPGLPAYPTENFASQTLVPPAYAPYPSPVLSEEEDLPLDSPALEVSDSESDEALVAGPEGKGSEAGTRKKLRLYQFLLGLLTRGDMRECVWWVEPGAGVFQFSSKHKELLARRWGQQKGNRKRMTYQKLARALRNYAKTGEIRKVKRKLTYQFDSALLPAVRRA
# In short: as §1
# [9] = target: T6, ELK3 (Homo sapiens, UniProt P41970 1-407); conditions: protein: recombinant; tags: N-terminal GST; dsDNA, one strand shown
# T6 sequence: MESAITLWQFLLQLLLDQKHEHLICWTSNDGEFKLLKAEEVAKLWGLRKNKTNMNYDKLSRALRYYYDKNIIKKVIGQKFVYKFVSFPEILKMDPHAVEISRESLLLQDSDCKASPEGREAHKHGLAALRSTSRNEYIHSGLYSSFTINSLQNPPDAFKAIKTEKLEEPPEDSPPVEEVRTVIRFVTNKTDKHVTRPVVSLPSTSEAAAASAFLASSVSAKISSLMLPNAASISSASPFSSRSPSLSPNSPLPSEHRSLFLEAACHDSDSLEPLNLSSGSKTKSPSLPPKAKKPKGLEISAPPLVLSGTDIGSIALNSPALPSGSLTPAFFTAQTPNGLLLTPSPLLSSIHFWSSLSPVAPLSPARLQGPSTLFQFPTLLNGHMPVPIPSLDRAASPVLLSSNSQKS
# In short: as §1
# [10] = target: T7, FEV (Homo sapiens, UniProt Q99581 1-238); conditions: protein: recombinant; tags: N-terminal GST; dsDNA, one strand shown
# T7 sequence: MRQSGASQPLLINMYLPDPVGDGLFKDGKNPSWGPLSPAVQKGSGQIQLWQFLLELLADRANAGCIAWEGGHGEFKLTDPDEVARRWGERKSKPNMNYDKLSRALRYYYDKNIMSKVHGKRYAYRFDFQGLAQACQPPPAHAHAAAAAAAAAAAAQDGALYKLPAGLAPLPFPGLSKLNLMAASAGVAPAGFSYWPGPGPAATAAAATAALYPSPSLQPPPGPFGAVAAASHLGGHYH
# In short: as §1
# [11] = target: ETV5 (Homo sapiens, UniProt P41161 1-510); conditions: protein: recombinant; tags: N-terminal GST; dsDNA, one strand shown
# Chain of ETV5 (P41161 whole entry): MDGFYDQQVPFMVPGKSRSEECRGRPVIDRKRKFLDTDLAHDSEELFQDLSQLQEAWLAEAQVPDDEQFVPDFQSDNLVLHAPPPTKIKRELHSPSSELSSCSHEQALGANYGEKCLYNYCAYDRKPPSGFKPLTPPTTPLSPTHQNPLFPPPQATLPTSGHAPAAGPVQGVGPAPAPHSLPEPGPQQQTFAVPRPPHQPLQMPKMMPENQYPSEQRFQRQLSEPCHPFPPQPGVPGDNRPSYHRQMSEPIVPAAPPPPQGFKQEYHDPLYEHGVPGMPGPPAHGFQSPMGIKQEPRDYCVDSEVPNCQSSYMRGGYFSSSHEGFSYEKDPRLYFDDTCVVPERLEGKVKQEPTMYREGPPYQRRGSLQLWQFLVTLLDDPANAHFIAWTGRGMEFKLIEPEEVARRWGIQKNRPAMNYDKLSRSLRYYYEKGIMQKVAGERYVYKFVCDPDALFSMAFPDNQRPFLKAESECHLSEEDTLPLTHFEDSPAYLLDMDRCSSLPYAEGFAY
# In short: as §1
# [12] = target: HSF1 (Homo sapiens, UniProt Q00613 1-529); conditions: protein: recombinant; tags: N-terminal GST; chain copies: 3; dsDNA, one strand shown
# Chain of HSF1 (Q00613 whole entry): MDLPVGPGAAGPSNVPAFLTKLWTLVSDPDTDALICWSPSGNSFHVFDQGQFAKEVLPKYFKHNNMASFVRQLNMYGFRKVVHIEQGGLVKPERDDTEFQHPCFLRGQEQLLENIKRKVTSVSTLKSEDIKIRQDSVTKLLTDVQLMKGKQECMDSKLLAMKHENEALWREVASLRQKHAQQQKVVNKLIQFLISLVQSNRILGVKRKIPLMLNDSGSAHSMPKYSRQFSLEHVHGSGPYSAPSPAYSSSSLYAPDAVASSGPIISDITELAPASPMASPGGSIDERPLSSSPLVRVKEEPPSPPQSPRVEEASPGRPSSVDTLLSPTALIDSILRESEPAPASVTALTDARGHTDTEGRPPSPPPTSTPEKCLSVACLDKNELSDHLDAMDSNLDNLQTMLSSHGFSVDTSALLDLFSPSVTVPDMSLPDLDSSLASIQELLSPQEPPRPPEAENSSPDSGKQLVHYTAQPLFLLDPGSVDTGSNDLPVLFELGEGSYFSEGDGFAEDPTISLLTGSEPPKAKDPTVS
# In short: as §1
# [13] = target: T8, SPIC (Homo sapiens, UniProt Q8N5J4 1-248); conditions: protein: recombinant; tags: N-terminal GST; dsDNA, one strand shown
# T8 sequence: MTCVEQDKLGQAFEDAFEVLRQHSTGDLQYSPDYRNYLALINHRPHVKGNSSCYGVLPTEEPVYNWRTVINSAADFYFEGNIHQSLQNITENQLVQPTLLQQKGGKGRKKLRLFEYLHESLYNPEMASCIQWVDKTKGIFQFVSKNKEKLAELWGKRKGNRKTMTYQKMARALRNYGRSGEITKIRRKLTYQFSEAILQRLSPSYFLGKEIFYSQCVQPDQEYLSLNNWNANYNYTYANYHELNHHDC
# In short: as §1
# [14] = target: ELF4 (Homo sapiens, UniProt Q99607 1-663); conditions: protein: recombinant; tags: N-terminal GST; dsDNA, one strand shown
# Chain of ELF4 (Q99607 whole entry): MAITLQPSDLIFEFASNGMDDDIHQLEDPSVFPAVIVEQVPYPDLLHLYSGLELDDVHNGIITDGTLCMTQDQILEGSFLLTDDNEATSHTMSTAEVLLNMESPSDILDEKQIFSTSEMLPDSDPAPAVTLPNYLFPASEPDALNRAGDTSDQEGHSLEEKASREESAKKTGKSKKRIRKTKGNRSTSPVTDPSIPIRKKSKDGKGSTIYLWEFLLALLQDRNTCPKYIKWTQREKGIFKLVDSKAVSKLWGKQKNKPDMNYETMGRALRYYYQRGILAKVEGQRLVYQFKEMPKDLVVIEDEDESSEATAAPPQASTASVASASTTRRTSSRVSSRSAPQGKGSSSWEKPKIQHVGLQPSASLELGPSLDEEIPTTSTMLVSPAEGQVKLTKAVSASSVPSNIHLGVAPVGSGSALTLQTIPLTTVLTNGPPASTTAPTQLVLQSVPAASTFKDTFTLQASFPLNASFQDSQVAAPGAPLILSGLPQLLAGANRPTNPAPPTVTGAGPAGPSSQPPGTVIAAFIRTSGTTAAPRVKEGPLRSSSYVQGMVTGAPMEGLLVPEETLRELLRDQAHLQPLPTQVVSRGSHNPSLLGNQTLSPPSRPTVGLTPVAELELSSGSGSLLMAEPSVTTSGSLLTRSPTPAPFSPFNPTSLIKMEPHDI
# In short: as §1
# [15] = target: T9, ELK4 (Homo sapiens, UniProt P28324-2 1-405); conditions: protein: recombinant; tags: N-terminal GST; dsDNA, one strand shown
# T9 sequence: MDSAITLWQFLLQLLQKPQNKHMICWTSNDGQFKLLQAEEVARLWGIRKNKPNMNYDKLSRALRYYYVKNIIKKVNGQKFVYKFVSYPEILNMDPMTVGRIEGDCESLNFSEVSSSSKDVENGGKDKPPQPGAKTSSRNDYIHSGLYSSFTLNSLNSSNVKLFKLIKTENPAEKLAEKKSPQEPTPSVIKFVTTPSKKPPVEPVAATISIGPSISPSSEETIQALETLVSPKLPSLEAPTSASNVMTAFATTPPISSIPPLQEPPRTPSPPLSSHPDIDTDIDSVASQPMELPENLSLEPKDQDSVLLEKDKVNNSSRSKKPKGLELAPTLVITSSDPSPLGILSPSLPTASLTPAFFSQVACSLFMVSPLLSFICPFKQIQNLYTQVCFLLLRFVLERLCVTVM
# In short: as §1
# [16] = target: T10, ETV2 (Homo sapiens, UniProt O00321 1-342); conditions: protein: recombinant; tags: N-terminal GST; dsDNA, one strand shown
# T10 sequence: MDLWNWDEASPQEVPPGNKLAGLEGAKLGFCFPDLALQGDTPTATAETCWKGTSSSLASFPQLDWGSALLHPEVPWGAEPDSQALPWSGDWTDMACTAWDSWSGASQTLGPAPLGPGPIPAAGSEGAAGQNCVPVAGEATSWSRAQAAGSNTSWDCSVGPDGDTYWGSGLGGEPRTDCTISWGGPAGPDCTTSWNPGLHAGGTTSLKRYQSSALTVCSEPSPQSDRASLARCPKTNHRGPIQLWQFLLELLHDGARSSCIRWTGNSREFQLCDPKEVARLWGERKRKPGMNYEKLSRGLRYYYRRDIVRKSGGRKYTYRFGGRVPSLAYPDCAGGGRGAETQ
# In short: as §1
# [17] = target: T11, ELF3 (Homo sapiens, UniProt P78545 1-371); conditions: protein: recombinant; tags: N-terminal GST; dsDNA, one strand shown
# T11 sequence: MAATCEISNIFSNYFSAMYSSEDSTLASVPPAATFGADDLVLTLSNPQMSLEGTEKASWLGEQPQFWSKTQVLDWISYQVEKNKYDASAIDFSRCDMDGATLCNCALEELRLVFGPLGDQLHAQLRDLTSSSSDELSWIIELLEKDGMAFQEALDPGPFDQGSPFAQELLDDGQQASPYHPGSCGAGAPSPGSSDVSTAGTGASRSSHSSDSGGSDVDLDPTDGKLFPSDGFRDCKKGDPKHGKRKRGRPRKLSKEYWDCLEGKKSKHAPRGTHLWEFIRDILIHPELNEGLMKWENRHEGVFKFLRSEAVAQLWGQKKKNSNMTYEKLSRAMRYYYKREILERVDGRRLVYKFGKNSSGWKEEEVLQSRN
# In short: as §1
# [18] = target: CRX (Homo sapiens, UniProt O43186 1-299); conditions: protein: recombinant; tags: N-terminal GST; dsDNA, one strand shown
# Chain of CRX (O43186 whole entry): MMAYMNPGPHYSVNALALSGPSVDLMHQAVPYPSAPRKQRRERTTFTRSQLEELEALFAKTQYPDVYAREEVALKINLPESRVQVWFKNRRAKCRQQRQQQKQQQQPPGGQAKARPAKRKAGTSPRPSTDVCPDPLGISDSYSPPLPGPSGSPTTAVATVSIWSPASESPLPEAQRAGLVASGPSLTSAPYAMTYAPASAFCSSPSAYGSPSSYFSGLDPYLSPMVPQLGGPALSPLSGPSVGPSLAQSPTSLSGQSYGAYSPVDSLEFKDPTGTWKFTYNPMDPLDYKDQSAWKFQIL
# In short: as §1
# [19] = target: ETV1 (Homo sapiens, UniProt P50549 1-477); conditions: protein: recombinant; tags: N-terminal GST; dsDNA, one strand shown
# Chain of ETV1 (P50549 whole entry): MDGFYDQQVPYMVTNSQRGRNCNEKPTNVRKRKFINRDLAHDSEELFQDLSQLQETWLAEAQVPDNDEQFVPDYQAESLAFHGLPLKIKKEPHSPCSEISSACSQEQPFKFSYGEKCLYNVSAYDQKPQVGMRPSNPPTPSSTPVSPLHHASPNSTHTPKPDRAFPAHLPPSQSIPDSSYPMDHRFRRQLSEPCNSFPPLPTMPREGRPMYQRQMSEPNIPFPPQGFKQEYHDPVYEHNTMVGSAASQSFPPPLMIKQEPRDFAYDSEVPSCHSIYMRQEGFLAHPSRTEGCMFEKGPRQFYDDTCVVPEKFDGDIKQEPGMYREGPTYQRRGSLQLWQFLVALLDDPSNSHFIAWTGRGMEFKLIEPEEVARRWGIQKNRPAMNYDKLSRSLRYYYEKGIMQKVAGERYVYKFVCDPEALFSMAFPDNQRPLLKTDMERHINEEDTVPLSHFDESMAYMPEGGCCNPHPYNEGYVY
# In short: as §1
sequence,measurement,setting,value
ACAATT,binding signal,[1],"1.33 fold enrichment (6-mer frequency, TF over GST control)"
same,binding signal,[2],"1.27 fold enrichment (6-mer frequency, TF over GST control)"
same,binding signal,[3],"1.15 fold enrichment (6-mer frequency, TF over GST control)"
same,binding signal,[4],"1.32 fold enrichment (6-mer frequency, TF over GST control)"
same,binding signal,[5],"1.32 fold enrichment (6-mer frequency, TF over GST control)"
same,binding signal,[6],"1.23 fold enrichment (6-mer frequency, TF over GST control)"
same,binding signal,[7],"1.23 fold enrichment (6-mer frequency, TF over GST control)"
same,binding signal,[8],"1.2 fold enrichment (6-mer frequency, TF over GST control)"
same,binding signal,[9],"1.25 fold enrichment (6-mer frequency, TF over GST control)"
same,binding signal,[10],"1.27 fold enrichment (6-mer frequency, TF over GST control)"
same,binding signal,[11],"1.33 fold enrichment (6-mer frequency, TF over GST control)"
same,binding signal,[12],"1.18 fold enrichment (6-mer frequency, TF over GST control)"
same,binding signal,[13],"1.17 fold enrichment (6-mer frequency, TF over GST control)"
same,binding signal,[14],"1.25 fold enrichment (6-mer frequency, TF over GST control)"
same,binding signal,[15],"1.26 fold enrichment (6-mer frequency, TF over GST control)"
same,binding signal,[16],"1.29 fold enrichment (6-mer frequency, TF over GST control)"
same,binding signal,[17],"1.35 fold enrichment (6-mer frequency, TF over GST control)"
same,binding signal,[18],"1.13 fold enrichment (6-mer frequency, TF over GST control)"
same,binding signal,[19],"1.24 fold enrichment (6-mer frequency, TF over GST control)"
